From publication PMC12136788 come the findings set out here.

Over roughly 24,000 sequences, “enrichment r” has its median near 0.99; the highest 2% begin near 3.7. This is one part of a sample in which the highest values are shown more often than they occur.

The labels stand for the following.
T1: UNK ZnF1-3 (human, UniProt Q9C0B0 31-174)
T1 sequence: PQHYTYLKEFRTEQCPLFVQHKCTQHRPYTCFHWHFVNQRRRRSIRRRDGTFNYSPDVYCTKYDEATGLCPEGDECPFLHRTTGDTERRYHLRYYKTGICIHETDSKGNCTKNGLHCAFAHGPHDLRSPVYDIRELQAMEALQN

B1: chr5:61651017:61651018:+_ENSG00000068796_ENST00000381103|hu_hu|FALSE|FALSE (ssRNA)
RNA: GGGAGUUCUACAGUCCGACGAUCCCUAUGUUCAUCAAUAGGAUCUGCUGUUGUUAAUGGUCUAUAAUCCAAACUUCCUCUAAAGUCUCUGAUCAUACACAUAAUUUCAUAAUUUGGGUUUGUAGCAUCAACGUCCUGGGCUCUCAACAGAGGAUUGAGCAUCA
B2: chrX:131339380:131339381:-_ENSMUSG00000033436_ENSMUST00000035559|mus_hu|FALSE|FALSE (ssRNA)
RNA: GGGAGUUCUACAGUCCGACGAUCACUGAGAAGUUUCUUCAACAUAUCUGGAUUUUCAGCAAAAUUCGAAAGGAUUUUCAAAAUCUCAACCUUGAUUUUUCCACCUCCCUGAGAUAGCAAACGGAAAAAGUUUGCAAUGGAAUUCAACAGAGGAUUGAGCAUCA
B3: chr8:95500983:95500984:-_ENSG00000164944_ENST00000437199|hu_hu|hu_hu_hu_mus_True|58_68 (ssRNA)
RNA: GGGAGUUCUACAGUCCGACGAUCAGAACACAUCUAUCGAGUAAAGGACCGUACAUGACGGCCUCUAACCACUGCCUCCACUAACAACUUUCCUCUCGAGCCUCCACUGCCGCUAUUUGUACUAGCCCAGGACGGUCCCAGGCCCAACAGAGGAUUGAGCAUCA
B4: 37721237_37722996_1653_CDS_ENSG00000082068_ENST00000265107|human|control|control (ssRNA)
RNA: GGGAGUUCUACAGUCCGACGAUCUGCCUUCCGCUGGGUUUUAACCACACAUAAUUUUGCUCCCCUCUGACUCUUGUUGGGGUCGUAAUAGACUUUAGCCAAUCCAUUUCCAGUUCCAACCAUGAUCUGGUUCAGCUUUGGAUGCAACAGAGGAUUGAGCAUCA
B5: 55795476_55800851_1969_CDS_ENSG00000138041_ENST00000407823|human|control|control (ssRNA)
RNA: GGGAGUUCUACAGUCCGACGAUCCCGCCUCAUAAAGCGAAGGGCACACAAGGCCAGAAAAGUGUGCUUUGAAUUCAUCAAGACCAAGACUCUUCUUAGCAAGUCCUUGUUCAUAAUAUAGUUUUUUAUGUGAUAUGUGUGAUGCAACAGAGGAUUGAGCAUCA
B6: chr19:8913615:8913616:-_ENSMUSG00000071658_ENSMUST00000096259|mus_hu|mus_mus_mus_hu_False|1_98 (ssRNA)
RNA: GGGAGUUCUACAGUCCGACGAUCAGGGUACCAAAACACCCUGCCUCAAAUGGGUGCCCCACCCAGUAGGGAGUUGCAGCUGAAAGUAUCUGAUGCAGAAGCAGUGACUAUACGAAAGGAGGCCCCUGGGGAGGGCCCGAGAUCCAACAGAGGAUUGAGCAUCA
B7: 69202206_69203042_311_CDS_ENSG00000135679_ENST00000462284|human|control|control (ssRNA)
RNA: GGGAGUUCUACAGUCCGACGAUCUGAGGUGGUUACAGCACCAUCAGUAGGUACAGACAUGUUGGUAUUGCACAUUUGCCUGCUCCUCACCAUCCGGGGUUUUCGCGCUUGGAGUCGGGGGUCCCUCAAGACUCCCCAGUUUCCCAACAGAGGAUUGAGCAUCA
B8: chr1:135503150:135503151:-_ENSMUSG00000090553_ENSMUST00000166915|mus_hu|motif|central (ssRNA)
RNA: GGGAGUUCUACAGUCCGACGAUCUUCUGCAUCAUCUAAUACAAGGUUCAUAUACUCAUCAAAACCAAUGAUACAGCCUUCGGUCCGCAUAUUCACUUGCUCAUAGAGCCACACCUGAAUCCGCGAUCUCUGAAAUAAUCAUAACAACAGAGGAUUGAGCAUCA
B9: chr1:130270616:130270617:-_ENSMUSG00000026356_ENSMUST00000027602|mus_hu|FALSE|FALSE (ssRNA)
RNA: GGGAGUUCUACAGUCCGACGAUCGUAAUGGUAAUUAAAAGCCAUUUCAAUGUCCAAACCAACAAACUCAGUUAGAUGUCUAUGGGUAUUAGAGUCUUCCGCUCUGAAUACUGGUCCAAUAGAGAAAACCUUCUCAAAAUCAGCCAACAGAGGAUUGAGCAUCA
B10: chr1:100327937:100327938:+_ENSG00000162688_ENST00000361915|hu_hu|motif|central (ssRNA)
RNA: GGGAGUUCUACAGUCCGACGAUCUUCUUUUGCAACCCUAAGUCUGCUUUCCCAUUCAUCAAAAGGUCCCAAACACUUAGCGGAAAAUGUCUGAAGAGUAACACAGUCCAAGGGUAGCACAUGAUUAUCAGCACCAACACGUAACAACAGAGGAUUGAGCAUCA
B11: chr14:31337589:31337590:+_ENSMUSG00000021962_ENSMUST00000022535|mus_mus|motif|central (ssRNA)
RNA: GGGAGUUCUACAGUCCGACGAUCAAUGACCUGUAUCAUAGAAACGAAGACACUUUUCAUUCAAAGAAUAUCUCAAAAUUACGGUUGCUGAAAUAAUCAAAUUCUACAUUAAAAUAUUACCAAACACCAUUACAUGCCAUAAAACAACAGAGGAUUGAGCAUCA
B12: chr4:40680069:40680070:+_ENSMUSG00000028410_ENSMUST00000030118|mus_hu|motif|central (ssRNA)
RNA: GGGAGUUCUACAGUCCGACGAUCAAAAUCAGAGCUUUUAUAUUUGCGUUUAUUCUUCAUUUAACUUUUUAAAACACGGCGGUAGUUUAUUAAAACAAAAACAAGAGCAAGUAGUGAGCAUAUUAUGAUUACAGUCCUUCACUCCAACAGAGGAUUGAGCAUCA
B13: chr5:122939345:122939346:-_ENSMUSG00000029467_ENSMUST00000031423|mus_mus|FALSE|FALSE (ssRNA)
RNA: GGGAGUUCUACAGUCCGACGAUCCUUUCUGUCCUGUCGAUACACUUUGCCCAUUUCAGGCUCAUAUUCCUUAAGAGCUUCUAUUGCAUUUUCAGCAUUUCUUUCCUGCCACACACCCACGAUUGCAUUGGCUACCAAGAUAAGCAACAGAGGAUUGAGCAUCA
B14: chr1:38489359:38489360:+_ENSG00000183520_ENST00000537711|hu_mus|FALSE|FALSE (ssRNA)
RNA: GGGAGUUCUACAGUCCGACGAUCAGUCAUGAUUACAAAACAGGAAGACCAAGCCAUUUGAAUUAAUAAAAUCUGAAGUUAUUACAAAAGACAGGAGGAAAAGAUAAUAAUUCUUUUCGAUACAGAAUGCUGAGGCUUAAUUUUCAACAGAGGAUUGAGCAUCA
B15: chr3:41281487:41281488:+_ENSG00000168036_ENST00000349496|hu_hu|motif|central (ssRNA)
RNA: GGGAGUUCUACAGUCCGACGAUCCUACGAGAGACUUAAAAAACAGUUACUGCAAAAAAAAAAAAAAAAAAAAAAAAAGAGCGGCUUCAAAGCAAGCAAAGUCAGUACCAUUACAGAUAUUCUUAAAAAAAAAAAAAAAAAAAUCAACAGAGGAUUGAGCAUCA
B16: 116785305_116785425_2892_3pUTR_ENSMUSG00000055531_ENSMUST00000069168|mouse|control|control (ssRNA)
RNA: GGGAGUUCUACAGUCCGACGAUCAAAAAAUGAAAGAAAGGAAAAAAAAAGAAAAAAAAAUCAGCUGAUUAACUCUAAUCAAGCAUAGAUCAACAAGGUUACAGGAAUACACACACAAUUCCUUGAGCCAUGAAGACAGUGUAACAACAGAGGAUUGAGCAUCA
B17: chr1:58468927:58468928:-_ENSMUSG00000026034_ENSMUST00000148330|mus_mus|mus_mus_mus_hu_False|38_108 (ssRNA)
RNA: GGGAGUUCUACAGUCCGACGAUCAAUCUAUAAUUACGAUGUUCAUUACCUUAGCUAUGUACUUAAUGAACCAAAUUACCCAAACAAAAUAAACAUGUUUACAAAUUAAUGUUAAGAAUUUACAAAGCUGUACAAAAUAACUUACAACAGAGGAUUGAGCAUCA
B18: 97946324_97946444_1485_ncRNA_ENSMUSG00000021666_ENSMUST00000159321|mouse|control|control (ssRNA)
RNA: GGGAGUUCUACAGUCCGACGAUCUGAUUCUGAAAUCAUGUAAAUUAAGAUUUGUUAGGCUGUUUUUUUUUUAAAUAAACCAUCUUUUUAUUGAUUGAAUCUUUCUAUCCCUGAAUCAAACACUGAAUCUUUUAUGUGAGCAGCCAACAGAGGAUUGAGCAUCA
B19: 67235911_67236031_3360_3pUTR_ENSMUSG00000036371_ENSMUST00000042990|mouse|control|control (ssRNA)
RNA: GGGAGUUCUACAGUCCGACGAUCAACAUUCAAAAAUCUUAAACAAGAAUUAUCUUACGAUAAUGAAAAAGGGAAACCAAGAAACAUAUAAAGGGGUUCCCACUUGAUUGCUUUUAUCUUUUAGGAAAUGAGCAUGAAAAUAAACAACAGAGGAUUGAGCAUCA
B20: chr7:40134317:40134318:+_ENSG00000065883_ENST00000340829|hu_mus|FALSE|FALSE (ssRNA)
RNA: GGGAGUUCUACAGUCCGACGAUCGGAAGGGUCAUUGCUGUUUGUGAGGACUGUGAUAGGACCAUGGCUAUAUUCAAAUCUAUGGUCCUUGUCUCCACUAAACAACAUGGGACCAGCAUUGAGGUAAAUGUCUCCAUAUCCAGCCAACAGAGGAUUGAGCAUCA
B21: chr11:61557309:61557310:-_ENSG00000134825_ENST00000537328|hu_mus|FALSE|FALSE (ssRNA)
RNA: GGGAGUUCUACAGUCCGACGAUCGAUGCCAACCCAGAGCAGGAGGAAGAGGACUCCAAAGCCCAUGAAGAGUGAGGCCACCAAGGAGAUGAGGAGCUCUUUGUAAAUAUCGCGUGUGUACUUGGUAGAGGUGACCUCGUAAACCAACAGAGGAUUGAGCAUCA
B22: chr17:60744165:60744166:+_ENSG00000011028_ENST00000303375|hu_mus|FALSE|FALSE (ssRNA)
RNA: GGGAGUUCUACAGUCCGACGAUCGUUGAGGUACUUGAGGGGUGAGUUGUCUGACCACUGCCAGCCUCCACUGGUAUCCAGGUCAUUAAGGCCAAUCCAUAGCGUGGAGCUGUAGCCCGUGAGGAGCCCGUUGAUGUAGGUCUGCAACAGAGGAUUGAGCAUCA

The assay has as its target T1, UNK ZnF1-3. The assay is described as follows: nsRBNS (natural sequence RNA bind-n-seq); RBNS binding buffer (assumed for nsRBNS): 25 mM Tris pH 7.5, 150 mM KCl, 3 mM MgCl2, 0.01% Triton X-100, 500 ug/ml BSA, 20 U/ml SUPERase-In, 4 C; UNK is unkempt and MSI1 is Musashi-1; names of the RNAs are library labels; protein concentration not given here; high values mean tight binding.
In turn, B1 registered a binding signal of 1.64 enrichment R.
On to B2, for which the binding signal came to 0.897 enrichment R.
Take B3: the binding signal worked out at 1.3 enrichment R.
Consider B4, for which the binding signal was determined as 0.501 enrichment R.
Consider B5, for which the binding signal was 2.04 enrichment R.
For B6 the value was 1.7 enrichment R.
For B7 the value was 0.532 enrichment R.
The molecule B8 displayed a binding signal of 1.18 enrichment R.
For the molecule B9, the binding signal was 0.771 enrichment R.
B10: the binding signal came out at 1.32 enrichment R.
The molecule B11 came in with a binding signal of 0.998 enrichment R.
For the molecule B12, the binding signal stood at 1.05 enrichment R.
In the case of B13, the binding signal was 0.9 enrichment R.
B14 gave a binding signal of 8.05 enrichment R.
For B15 the value was 8.09 enrichment R; for B16, 4.36 enrichment R; for B17, 0.436 enrichment R.
In turn, B18 showed a binding signal of 0.66 enrichment R.
Molecule B19 returned a binding signal of 5.78 enrichment R.
Take B20: the binding signal stood at 0.887 enrichment R.
The molecule B21 returned a binding signal of 2.5 enrichment R.
For B22 the value was 1.03 enrichment R.
